# According to PubChem BioAssay AID651860 (Broad Institute, 2012):
# Results with a measured potency or affinity are listed apart. The source made the active and inactive calls.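 How the source made its calls: active means compounds lowering HepG2 cell ATP luminescence with a fitted half-maximal concentration at most twice the top tested dose; inconclusive means flat fit with 30 to 70 percent signal loss, or poor fit; inactive means the rest.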
# Assay: HepG2 cell cytotoxicity, dose response, cytotoxicity control, luminescence plate reader, powder samples, set 2 (AID 651860)
# Details: HepG2 viability, CellTiter-Glo ATP luminescence, 48 h; series mostly up to 26 µM; activity change, negative = cytotoxic: at the top concentration
Structure (SMILES),"activity change, negative = cytotoxic",outcome
Cc1ccccc1S(=O)(=O)Nc1cc(C(C(=O)OC(C)C)C(=O)C(F)(F)F)c(O)c2ccccc12 (centres undefined),-6.55% (inactive),–
O=C(O)C1CCCCC1C(=O)N1CCCCC1CN1C(=O)c2ccccc2C1=O (centres undefined),-10.9% (inactive),–
O=C(O)[C@@H]1CCCN1C(=O)N1CCc2ccccc2[C@H]1CN1C(=O)c2ccccc2C1=O,-13.9% (inactive),–
O=C1c2ccccc2C(=O)N1C[C@@H]1c2ccccc2CCN1C(=O)OCc1ccccc1,1.85% (inactive),–
O=C(O)[C@H]1CCCC[C@H]1C(=O)N1CCc2ccccc2[C@H]1CNS(=O)(=O)c1ccccc1,-11% (inactive),–
O=C(O)CCC(=O)N1CCc2ccccc2C1CN1C(=O)c2ccccc2C1=O (centres undefined),2.6% (inactive),–
CCOC(=O)C(C(=O)OCC)c1nc(NS(=O)(=O)c2c(C)cc(C)cc2C)c2ccccc2n1,2.58% (inactive),–
O=C(O)C1CCCCC1C(=O)N1CCc2ccccc2C1c1ccccc1 (centres undefined),-2.51% (inactive),–
O=C(O)CC(=O)N1CCc2ccccc2C1CN1C(=O)c2ccccc2C1=O (centres undefined),0.313% (inactive),–
COc1ccccc1CCNC(=O)[C@@H]1c2ccccc2CCN1C(=O)C1CCCCC1C(=O)O (some centres undefined),–,inactive
CCOC(=O)C(C(=O)OCC)c1cc(CNS(=O)(=O)c2ccc(C)cc2C)c2ccccc2n1,-9.04% (inactive),–
CCOC(=O)C(C(=O)OCC)c1cc(CN2C(=O)c3ccccc3C2=O)c2ccccc2n1,7.52% (inactive),–
C[C@@H](NC(=O)C1CCCC[C@H]1C(=O)O)c1ccccc1 (mixture of isomers),0.345% (inactive),–
Cc1ccc(S(=O)(=O)NC(=O)[C@@H]2c3ccccc3CCN2C(=O)[C@@H]2CCCC[C@@H]2C(=O)O)cc1,–,inactive
